This is a sample that favours compounds with a hit; in the whole collection about 21% have one here.
CYP2C9 inh = human CYP2C9 inhibition | 20% of 96,000 active | inhibition, % at 5 µM | CYP2C9 Supersomes, luciferin-H conversion, luminescence | P11712;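 active means blocking of liver enzyme CYP2C9 beyond about 50% at 5 µM, limit read from the data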
MRP-1 activ = activators of MRP-1; H69AR cells + doxorubicin, viability rescue, CellTiter-Glo; viability increase, % at 10 µM; 0.61% of 140,000 active;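 active means viability gain under doxorubicin at or above a set limit, the compound median plus 3 SD, cut at about 4.7% in these data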;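 further: MRP-1 overexpressing cells given doxorubicin 25 µM after compound pretreatment; 18-22 h compound pretreatment then 72 h with doxorubicin before readout; 0% = doxorubicin-only wells and 100% = vehicle-treated cells without doxorubicin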
MRP resist rev = MRP-mediated drug resistance reversal | differential viability (reversal), % at 10 µM | 0.04% of 85,000 active | H69AR cells + 2 uM doxorubicin, CellTiter-Glo, 72 h;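 active means viability drop by adding the cancer drug above about 55%, with treated viability meeting a 40% cutoff, limit read from the data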;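 further: viability without doxorubicin minus viability with 2 µM doxorubicin for each compound; larger differential means the compound sensitizes cells more to doxorubicin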
CYP2C19 activ = activators of human cytochrome P450 2C19; activation factor at 5 µM; recombinant CYP2C19, luciferin-H EGE luminescence; active compounds read high; 0 = fully inhibited enzyme, 1 = untreated enzyme; 96,000 tested, under 10 active; P33261;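 active means activation factor of at least 2 at 5 µM in the primary screen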;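 further: 0 = wells with 2.5 mM tranylcypromine and 1 = vehicle-only wells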
Target sequence (P33261 whole entry, looked up): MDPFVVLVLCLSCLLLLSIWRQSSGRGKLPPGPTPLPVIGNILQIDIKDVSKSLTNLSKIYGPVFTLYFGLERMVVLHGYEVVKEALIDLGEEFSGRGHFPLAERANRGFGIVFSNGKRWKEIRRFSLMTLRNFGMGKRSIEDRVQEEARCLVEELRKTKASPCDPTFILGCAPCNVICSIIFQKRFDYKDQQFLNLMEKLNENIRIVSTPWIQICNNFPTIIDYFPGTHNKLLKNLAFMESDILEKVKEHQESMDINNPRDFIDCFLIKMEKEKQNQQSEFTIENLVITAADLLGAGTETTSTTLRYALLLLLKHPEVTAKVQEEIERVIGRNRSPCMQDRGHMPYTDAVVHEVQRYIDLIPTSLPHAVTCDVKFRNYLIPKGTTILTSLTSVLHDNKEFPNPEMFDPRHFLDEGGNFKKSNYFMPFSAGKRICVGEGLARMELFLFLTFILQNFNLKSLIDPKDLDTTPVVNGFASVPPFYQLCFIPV
CYP2C19 inh = human CYP2C19 inhibition. CYP2C19 Supersomes, luciferin-H EGE luminescence, 30 min. inhibition, % at 5 µM. 21% of 96,000 active. AID 778;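 active means CYP2C19 inhibition above a set limit at 5 µM in the primary screen, cut at about 50% in these data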;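 further: plate controls were negative control wells for no effect and 2.5 mM tranylcypromine positive control for full effect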
CYP2C9 act = CYP2C9 (human) activation. P11712. recombinant CYP2C9, luciferin-H conversion, luminescence; active compounds read high; factor 1 = untreated enzyme, 0 = blocked. activation factor at 5 µM. 1.4% of 96,000 active. AID 1024;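 active means activation factor of 2 or more for CYP2C9 at a 5 µM dose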;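 further: 0 = sulfaphenazole-blocked wells and 1 = vehicle-only wells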
Starred values were filed as active, the others as inactive; nt = no result shown.

SMILES	CYP2C9 inh	MRP-1 activ	MRP resist rev	CYP2C19 activ	CYP2C19 inh	CYP2C9 act
Cc1ccc(CS(=O)(=O)Cc2ccc(C(=O)NCc3cccnc3)o2)cc1	36	0	3	0.2	76*	0.6
O=C(O)c1cc(S(=O)(=O)N2CCCCC2)ccc1F	-25	0	6	1.1	-10	1.2
COc1ccc(-c2nnc(SCC(=O)NCc3ccco3)n2C)cc1	7	-3	10	1	0	0.9
CCOc1ccccc1-c1ccc(C(=O)NCc2ccccc2)o1	nt	-1	nt	nt	nt	nt
COC(=O)Cn1cnc2sc(C)c(S(=O)(=O)N3CCN(c4ccccc4OC)CC3)c2c1=O	51*	-1	9	0.7	27	0.5
CC(=O)c1ccc(N2CCN(C(=S)Nc3ccccc3)CC2)cc1	-1	0	nt	0.9	8	1
O=C(CNC(=O)c1cccs1)NCCN1CCC(Cc2ccccc2)CC1	nt	-3	nt	nt	nt	nt
COc1cc(-n2ccnc2SC)c(Cl)cc1Cl	4	-4	nt	0.5	54*	1
COc1ccccc1-c1nnc2n1N=C(C)CS2	-1	-1	nt	0.9	15	1
CN1CCN(C(=O)c2ccc3c(c2)OCCO3)CC1	nt	-2	13	nt	nt	nt
CC(C)CCNC(=O)NC(=O)CSc1nnc(-c2ccccc2F)n1N	54*	-1	4	0.6	44	0.5
O=C(NCc1ccncc1)C1CCN(S(=O)(=O)Cc2ccccc2)CC1	92*	1	-7	0.6	44	0.1
CCN1C(=O)/C(=C\c2cccn2-c2ccc([N+](=O)[O-])cc2)N(CC)C1=S	nt	-4	nt	nt	nt	nt
CCOC(=O)C(NC(=O)NCc1ccccc1)(OCC)C(F)(F)F (stereo not drawn)	nt	-3	nt	nt	nt	nt
Cc1ccc(OCCCC(=O)Nc2ccc(Br)cc2)cc1	36	-1	nt	0.8	24	0.6
CCOC(=O)c1sc(NC(NC(=O)c2ccco2)(C(=O)OC)C(F)(F)F)nc1C (stereo not drawn)	56*	-1	3	0.9	7	0.4
COc1ccc(S(=O)(=O)Nc2ccc3ccccc3c2)cc1C	100*	0	-36	0	100*	0
COc1ccc(C(=O)/C(=C/c2cccs2)c2nc3ccccc3o2)cc1	69*	-4	13	0.7	26	0.3
CCCn1c(CC)nc([N+](=O)[O-])c1Sc1ccc(F)cc1	-3	-5	nt	0.6	39	1
COc1ccccc1CNC(=O)C1CCCN1S(=O)(=O)c1cccc2cccnc12 (stereo not drawn)	11	-2	-6	0.2	83*	0.9
O=c1cc(CN2CCc3ccccc32)nc2sccn12	67*	-1	-2	0.4	57*	0.3
COc1ccc(CCNC(=O)C2CCN(S(=O)(=O)N3CCC4(CC3)OCCO4)CC2)cc1OC	nt	-2	nt	nt	nt	nt
CCCOc1ccc(-c2nnn(CC(=O)c3c[nH]c4ccccc34)n2)cc1	27	-2	nt	1.1	-9	0.7
O=C(COC(=O)c1ccc(CNS(=O)(=O)c2ccc(F)c(Cl)c2)cc1)NCC1CCCCC1	nt	1	nt	nt	nt	nt
O=C(OCn1ncc(Br)c(Br)c1=O)c1ccc(F)cc1	28	-3	1	0.1	89*	0.7
SMILES	CYP2C9 inh	MRP-1 activ	MRP resist rev	CYP2C19 activ	CYP2C19 inh	CYP2C9 act
S=C(Nc1cccc(Cl)c1Cl)Nn1cnnc1	nt	0	nt	nt	nt	nt
Clc1ccc(COc2ccccn2)c(Cl)c1	18	-1	0	0.1	87*	0.8
COc1ccccc1C(=O)n1nc(-c2ccccc2)nc1NCc1ccco1	59*	-1	6	0.4	61*	0.4
O=C(Cc1ccc(Br)cc1)N1CCN(c2ccc(F)cc2)CC1	76*	-1	-4	0	97*	0.2
COc1ccc([N+](=O)[O-])cc1NC(=O)CC(c1ccccc1)c1ccccc1	nt	-1	nt	nt	nt	nt
COC(=O)C1=C(C)Nc2ncnn2C1c1ccc(C)o1 (stereo not drawn)	24	-2	nt	0.9	5	0.8
CN1CCN(C(c2ccccc2)c2nnnn2Cc2ccccc2)CC1 (stereo not drawn)	nt	-3	18	nt	nt	nt
COC(=O)c1ccc(S(=O)(=O)N(Cc2cc3cc4c(cc3[nH]c2=O)OCO4)C2CCCCC2)cc1	1	nt	-35	1	-2	1
O=C1C2C(c3ccccc3)C=CC(c3ccccc3)C2C(=O)N1C1CCCCC1 (stereo not drawn)	80*	-2	7	1.2	-18	0.2
O=C(COC(=O)COc1cccc(Br)c1)Nc1c(Cl)cccc1Cl	nt	0	nt	nt	nt	nt
